Data published in PubChem BioAssay (NCATS).
Inconclusive results are not listed. Activity calls are given as the source filed them. Unless noted, the call rests on the fitted dose curve; in most records, active means well fitted curve in the direction sought with a large enough effect; inconclusive means small, poorly fitted or top-dose-only effect, or another doubt; inactive means no such curve, though single readings can be large; an effect the other way counts as inactive or inconclusive.

How the values were obtained:
[1] = biological target: Galactokinase (Homo sapiens) (UniProt P51570); experiment: qHTS Validation Assay for Inhibitors of Human Galactokinase (GALK) (AID 493189)
Galactokinase (Homo sapiens), sequence (P51570 whole entry, looked up): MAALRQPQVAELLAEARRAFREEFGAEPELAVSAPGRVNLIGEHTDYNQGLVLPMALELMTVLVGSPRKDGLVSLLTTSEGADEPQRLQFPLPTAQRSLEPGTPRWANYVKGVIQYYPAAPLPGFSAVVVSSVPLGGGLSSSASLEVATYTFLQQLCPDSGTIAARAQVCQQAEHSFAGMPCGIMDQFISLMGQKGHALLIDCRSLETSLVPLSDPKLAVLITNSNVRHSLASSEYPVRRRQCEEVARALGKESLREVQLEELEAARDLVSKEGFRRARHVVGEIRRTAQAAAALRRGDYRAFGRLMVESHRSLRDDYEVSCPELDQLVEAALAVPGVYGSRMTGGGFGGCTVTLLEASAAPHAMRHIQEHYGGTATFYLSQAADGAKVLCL
In short: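 GALK (5 nM) with 35 uM ATP and 100 uM galactose in HEPES pH 8.0 with MgCl2, NaCl, DTT and BSA. Reaction ran 1 h at room temperature. Residual ATP read by Kinase-Glo Plus luminescence.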

[2] = Validation screen for small molecules that induce DNA re-replication in SW480 colon adenocarcinoma cells (AID 504364)
In short: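 SW480 cells seeded at 250 per well were exposed to compound or DMSO for 48 hr at 37 C, 5% CO2, then stained with Hoechst for 40 min. DNA content per nucleus was imaged (405 nm ex, 500-530 nm em).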

[3] = biological target: Phosphoglycerate kinase, glycosomal (Trypanosoma brucei brucei) (UniProt P07378); experiment: qHTS Validation Assay to Find Inhibitors of Phosphoglycerate Kinase (AID 504547)
Phosphoglycerate kinase, glycosomal (Trypanosoma brucei brucei), sequence (P07378 whole entry, looked up): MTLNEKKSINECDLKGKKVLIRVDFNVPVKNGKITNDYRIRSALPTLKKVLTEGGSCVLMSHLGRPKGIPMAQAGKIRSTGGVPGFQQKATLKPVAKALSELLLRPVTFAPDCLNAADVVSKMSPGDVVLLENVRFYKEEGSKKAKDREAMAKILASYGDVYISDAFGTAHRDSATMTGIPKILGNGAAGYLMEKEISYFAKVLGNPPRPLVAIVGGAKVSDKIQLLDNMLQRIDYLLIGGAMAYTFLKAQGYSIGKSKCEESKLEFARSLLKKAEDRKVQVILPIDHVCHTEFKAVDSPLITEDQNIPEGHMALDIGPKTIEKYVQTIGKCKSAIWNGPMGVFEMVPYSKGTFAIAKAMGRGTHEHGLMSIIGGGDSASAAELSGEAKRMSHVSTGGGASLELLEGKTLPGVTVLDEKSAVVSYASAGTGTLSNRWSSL
In short: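 Substrate/PGK mix plus compound; reaction started with GAPDH (100nM final) to form 1,3-BPG; 60 min RT; Kinase-Glo Plus 10 min; luminescence. TEA 100mM pH 7.6, MgCl2 5mM, Tween-20 0.01%.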

[4] = biological target: phosphoglycerate mutase (Leishmania major) (UniProt Q4Q090); experiment: qHTS Validation Assay to Find Inhibitors of Phosphoglycerate Mutase (AID 504548);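 further: end-point luminescence from Kinase-GloPlus after the PGAM reaction; series mostly up to about 58 µM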
phosphoglycerate mutase (Leishmania major), sequence (Q4Q090 1-553): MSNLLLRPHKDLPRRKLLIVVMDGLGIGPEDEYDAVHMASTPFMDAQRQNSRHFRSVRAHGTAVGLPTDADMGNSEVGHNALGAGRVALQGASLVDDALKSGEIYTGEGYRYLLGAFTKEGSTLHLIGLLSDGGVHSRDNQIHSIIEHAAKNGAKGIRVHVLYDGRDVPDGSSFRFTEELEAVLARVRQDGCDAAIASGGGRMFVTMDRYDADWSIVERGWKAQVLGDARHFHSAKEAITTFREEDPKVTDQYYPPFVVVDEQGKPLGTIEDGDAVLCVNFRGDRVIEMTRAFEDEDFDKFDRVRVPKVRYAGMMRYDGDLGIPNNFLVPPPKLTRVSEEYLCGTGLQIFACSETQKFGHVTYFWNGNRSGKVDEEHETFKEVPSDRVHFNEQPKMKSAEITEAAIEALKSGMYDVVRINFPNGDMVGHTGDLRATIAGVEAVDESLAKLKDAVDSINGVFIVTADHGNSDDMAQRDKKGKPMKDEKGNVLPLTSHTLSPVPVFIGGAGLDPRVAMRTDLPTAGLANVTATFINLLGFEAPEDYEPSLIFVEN
In short: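 L. major PGAM (1.25nM final) was added to substrate buffer and pinned compound, incubated 45 minutes at room temperature, then Kinase-GloPlus added; luminescence read after 10 minutes. Buffer: 100 mM TEA pH 7.6, 5 mM MgCl2, 0.01% Tween-20.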

[5] = biological target: Ubiquitin carboxyl-terminal hydrolase 1 (Homo sapiens) (UniProt O94782); experiment: Inhibitors of USP1/UAF1: Pilot qHTS (AID 504865); further: nearly all actives have a fitted effect of over 35% in size; further: potency means the concentration at half of the fitted maximal effect
Ubiquitin carboxyl-terminal hydrolase 1 (Homo sapiens), sequence (O94782 whole entry, looked up): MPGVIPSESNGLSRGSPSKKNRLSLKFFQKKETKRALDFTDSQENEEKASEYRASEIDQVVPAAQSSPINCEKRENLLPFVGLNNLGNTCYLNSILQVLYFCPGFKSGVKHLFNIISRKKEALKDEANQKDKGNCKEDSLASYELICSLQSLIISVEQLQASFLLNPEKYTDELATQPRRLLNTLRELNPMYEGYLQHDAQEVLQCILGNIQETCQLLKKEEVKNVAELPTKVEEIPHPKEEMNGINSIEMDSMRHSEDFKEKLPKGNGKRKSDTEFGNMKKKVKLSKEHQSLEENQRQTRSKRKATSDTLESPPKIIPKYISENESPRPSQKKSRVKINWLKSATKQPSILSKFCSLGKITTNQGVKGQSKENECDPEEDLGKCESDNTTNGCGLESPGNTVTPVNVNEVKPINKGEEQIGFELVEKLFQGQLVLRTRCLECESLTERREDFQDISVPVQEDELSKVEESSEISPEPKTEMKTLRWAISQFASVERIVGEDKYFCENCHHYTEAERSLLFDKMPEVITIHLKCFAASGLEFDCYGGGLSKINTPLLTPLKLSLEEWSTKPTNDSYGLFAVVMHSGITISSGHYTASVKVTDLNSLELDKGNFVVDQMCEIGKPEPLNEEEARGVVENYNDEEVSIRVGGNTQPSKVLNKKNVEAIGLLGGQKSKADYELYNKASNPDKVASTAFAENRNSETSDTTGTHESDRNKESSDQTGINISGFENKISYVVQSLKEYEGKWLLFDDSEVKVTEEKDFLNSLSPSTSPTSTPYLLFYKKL
In short: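 USP1/UAF1 complex at 1 nM preincubated 15 min at room temperature with compound, then Ub-Rho substrate added at 150 nM final. Fluorescence (480/540 nm) read kinetically in 50 mM HEPES pH 7.8, 0.5 mM EDTA, 1 mM TCEP, 0.1 mg/ml BSA, 0.01% Tween-20.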

[6] = qHTS for Inhibitors of ATXN expression: Validation of Cytotoxic Assay (AID 588349)
In short: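 HEK293 cells were dosed with titrated compounds for 72 hr at 37 degrees C. Viability was read by CellTiter Glo luminescence, with intracellular ATP as the marker of cell survival.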

[7] = qHTS for Inhibitors of ATXN expression: Validation (AID 588378); further: nearly all actives have a fitted effect of over 75% in size; further: potency means the concentration at half of the fitted maximal effect
In short: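 HEK293 cells carrying ATXN2-firefly luciferase reporter, treated with compound 24 h at 37 °C. Viability read first by CellTiter-Fluor (405/525 nm), then reporter expression by Bright-Glo luminescence; controls were a known ATXN2 expression inhibitor and a luciferase inhibitor.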

[8] = biological target: Peptidyl-prolyl cis-trans isomerase NIMA-interacting 1 (Homo sapiens) (UniProt Q13526); experiment: qHTS Validation Assay to Find Inhibitors of Pin1 (AID 504536; active means well fitted inhibition curve with a large enough effect in the polarisation, with a control signal flat, not every such curve was filed as active; the % refers to the polarisation)
Peptidyl-prolyl cis-trans isomerase NIMA-interacting 1 (Homo sapiens), sequence (Q13526 whole entry, looked up): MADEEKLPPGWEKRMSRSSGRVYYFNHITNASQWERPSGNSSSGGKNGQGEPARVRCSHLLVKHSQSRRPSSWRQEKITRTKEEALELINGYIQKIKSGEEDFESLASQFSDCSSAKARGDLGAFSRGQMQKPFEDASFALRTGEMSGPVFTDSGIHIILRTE
In short: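 Fluorescence polarization competition: compounds (titration) displace HiFluor-488-labeled Pin1-1b peptide from Pin1 (0.3 uM final) in pH 7.5 HEPES buffer with DTT, 10 min at room temperature; %Activity normalized to no-enzyme wells, curves fitted.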

[9] = biological target: DNA dC->dU-editing enzyme APOBEC-3G (Homo sapiens) (UniProt Q9HC16); experiment: qHTS for inhibitors of Vif-A3G interactions: Validation (AID 588379)
DNA dC->dU-editing enzyme APOBEC-3G (Homo sapiens), sequence (Q9HC16 whole entry, looked up): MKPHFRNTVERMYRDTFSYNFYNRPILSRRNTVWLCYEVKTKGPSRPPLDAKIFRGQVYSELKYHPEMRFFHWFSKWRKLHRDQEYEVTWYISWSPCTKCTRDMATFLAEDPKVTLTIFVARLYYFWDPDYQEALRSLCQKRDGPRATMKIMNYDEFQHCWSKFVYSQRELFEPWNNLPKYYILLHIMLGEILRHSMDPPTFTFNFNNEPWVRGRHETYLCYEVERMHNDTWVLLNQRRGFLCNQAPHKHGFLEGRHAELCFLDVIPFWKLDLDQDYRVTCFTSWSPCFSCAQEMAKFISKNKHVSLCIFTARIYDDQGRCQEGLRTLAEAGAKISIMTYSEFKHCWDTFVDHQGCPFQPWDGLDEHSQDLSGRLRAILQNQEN
In short: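 HeLa cells stably expressing Vif and A3G-eYFP, 700 cells/well, incubated overnight at 37 deg C, then exposed to compound overnight at 37 deg C. Inhibition of Vif-mediated degradation read as increased yellow fluorescence (Ex 488/Em 500-530) by laser-scanning cytometry.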

Measured: Potency

Brc1ccc([C@H]2CN3CCSC3=N2)cc1
inactive: [1] | [2] | [3] | [4] | [5] | [6] | [7]

N[C@@H](Cn1ccc(=O)c(O)c1)C(=O)O
inactive: [8] | [3] | [4] | [5] | [6] | [7]

CC(C)N(CCC(=O)c1ccc2ccccc2c1)Cc1ccccc1
inactive: [1] | [2] | [8] | [3] | [9]

C[N+](C)(C)CCO
inactive: [1] | [2] | [8] | [3] | [4] | [5] | [6] | [7]

CCOC(=O)NNc1nncc2ccccc12
inactive: [5]

CN(C)c1cc2c(Nc3ccc4c(cnn4Cc4ccccc4)c3)ncnc2cn1
inactive: [1] | [8] | [3] | [4]

CCCCCCCCCCCCCC[N+](C)(C)C
active: [5] 50.1 µM

C[C@]12CCC(=O)C=C1CC[C@@H]1[C@@H]2[C@@H](O)C[C@@]2(C)[C@H]1CC[C@]2(O)C(=O)COC(=O)CCC(=O)O
inactive: [1] | [2]

COc1cccc2c1[C@@H]1CN(CCCCn3c(=O)[nH]c4c(sc5ncc(-c6ccccc6)nc54)c3=O)C[C@@H]1CO2
inactive: [1] | [2] | [8] | [3] | [4] | [5]

Cc1nn(-c2ccccc2)c(C)c1/C=N/N1CCN(Cc2ccccc2)CC1
inactive: [8] | [3] | [4] | [6] | [7]

Cc1cc(C(C)(C)C)c(O)c(C(C)(C)C)c1
inactive: [5]

CCCCCCCCCCCCCCCC[N+](C)(C)Cc1ccccc1
active: [5] 50.1 µM

O=C1NC(=O)/C(=C/c2ccc3c(c2)OC(F)(F)O3)S1
inactive: [8] | [3] | [4] | [5] | [6] | [7]

O=[N+]([O-])c1ccc(-c2nc(-c3ccc(F)cc3)c(-c3ccncc3)[nH]2)cc1
inactive: [1] | [2] | [3] | [4] | [6] | [7]

CCN(CC)CCNC(=O)c1ccc(NS(C)(=O)=O)cc1
inactive: [8] | [3] | [4] | [5] | [6] | [7]

COc1ccccc1N1CCN(CCN2C(=O)CC3(CCCC3)CC2=O)CC1
inactive: [1] | [2] | [8] | [3] | [4] | [5] | [6] | [7] | [9]

CN(C(=O)C(Cl)Cl)c1ccc(OC(=O)c2ccco2)cc1
inactive: [5]

O=C1NC(c2cccc([N+](=O)[O-])c2)=CCN1c1ccccc1O
inactive: [1] | [2] | [8] | [3] | [4] | [5] | [6] | [7] | [9]

Clc1ccc2c(c1)N=C(N1CCNCC1)c1ccccc1N2
inactive: [8] | [3] | [4] | [9]
active: [7] 12.6 µM

COC(=O)C1=CO[C@@H](O)[C@@H]2C(CO)=CC[C@H]12
inactive: [8] | [3] | [4] | [5] | [6] | [7]

NC(N)=NCCCCN=C(N)N
inactive: [1] | [2] | [8] | [3] | [4] | [5] | [6] | [7] | [9]

Nc1ncnc2n[nH]c(Nc3ccc(F)cc3)c12
inactive: [8] | [3] | [4] | [5] | [6]

Cn1cnc2c(NCc3ccccc3)nc(NCCO)nc21
inactive: [1] | [2] | [8] | [3] | [4] | [5] | [6] | [7] | [9]
